Experimental data: PubChem BioAssay (NCI)
Where “and” joins values, the source holds several entries; their conditions need not be identical. Equal entries are not always repeated. Compounds without any hit were thinned out: in the full panel of roughly 83,000, 20% have a hit.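 Assay: single dose, 48 h. Readout: percent growth (0 = no net growth; negative = cell death). Active: <10.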 Calls of active or inactive are those of the source.

Key:
Experiment in all cases: NCI-60 one-dose screen, 48 h (100 = growth as untreated, 0 = no growth, -100 = all killed)
Conditions in all cases: 10 µM unless noted
[1] = tested on: NCI-H23 lung
[2] = tested on: NCI-H226 lung
[3] = tested on: NCI-H322M lung
[4] = tested on: HOP-62 NSCLC
[5] = tested on: NCI-H460 lung
[6] = tested on: HOP-92 NSCLC
[7] = tested on: NCI-H522 lung
[8] = tested on: 786-0 renal
[9] = tested on: DU-145 prostate
[10] = tested on: K-562 leukemia
[11] = tested on: MALME-3M melanoma
[12] = tested on: MDA-MB-231 breast
[13] = tested on: RXF 393 renal
[14] = tested on: SF-268 CNS
[15] = tested on: SF-295 CNS
[16] = tested on: UACC-257 melanoma
[17] = tested on: M14 melanoma
[18] = tested on: A549/ATCC NSCLC
[19] = tested on: COLO 205 colon
[20] = tested on: SF-539 CNS

SMILES | growth [1] | growth [2] | growth [3] | growth [4] | growth [5] | growth [6] | growth [7] | growth [8] | growth [9] | growth [10] | growth [11] | growth [12] | growth [13] | growth [14] | growth [15] | growth [16] | growth [17] | growth [18] | growth [19] | growth [20]
COc1ccn(C)c(=O)c1C#N | 105% (inactive) | 91.6% (inactive) | 92.3% (inactive) | 83.5% (inactive) | 108% (inactive) | 116% (inactive) | 66.5% (inactive) | 104% (inactive) | 106% (inactive) | 105% (inactive) | 106% (inactive) | 90.7% (inactive) | 107% (inactive) | 94.3% (inactive) | 101% (inactive) | 87% (inactive) | 102% (inactive) |  |  | 
COc1ccc(N)cc1N | 96.8% (inactive) | 103% (inactive) | 96.1% (inactive) | 95.5% (inactive) | 107% (inactive) | 85.7% (inactive) |  | 102% (inactive) | 120% (inactive) | 115% (inactive) | 117% (inactive) | 99% (inactive) |  | 128% (inactive) | 105% (inactive) |  | 111% (inactive) | 118% (inactive) | 121% (inactive) | 92.8% (inactive)
CCOP(=O)(OCC)C(=O)N(CC)CC | 105% (inactive) | 94.3% (inactive) | 105% (inactive) | 99.9% (inactive) | 103% (inactive) |  | 91.7% (inactive) | 98% (inactive) | 107% (inactive) | 121% (inactive) | 108% (inactive) | 99.8% (inactive) | 101% (inactive) | 101% (inactive) | 98.8% (inactive) | 88.4% (inactive) | 101% (inactive) | 98.4% (inactive) | 118% (inactive) | 113% (inactive)
O=P1(N(CCCl)CCCl)NCCCO1 (stereo not drawn) | 112% (inactive) | 101% (inactive) | 104% (inactive) | 105% (inactive) | 104% (inactive) | 131% (inactive) | 109% (inactive) | 104% (inactive) | 124% (inactive) | 104% (inactive) | 96.5% (inactive) | 107% (inactive) | 110% (inactive) | 117% (inactive) | 107% (inactive) | 109% (inactive) | 101% (inactive) |  | 116% (inactive) | 110% (inactive)
N#CCC(=O)c1ccccc1 | 97.7% (inactive) | 97.9% (inactive) | 96.6% (inactive) | 101% (inactive) | 96.9% (inactive) | 86.8% (inactive) | 102% (inactive) | 107% (inactive) | 98.5% (inactive) | 84.5% (inactive) | 102% (inactive) | 104% (inactive) | 108% (inactive) | 94.1% (inactive) | 101% (inactive) |  | 111% (inactive) |  | 101% (inactive) | 111% (inactive)
C[C@@H]1C/C=C\C(=O)O[C@H](/C=C/C#C/C=C/C(C)(C)[C@@H](O)c2cccc(O)c2Br)[C@@H](C)/C=C/[C@H](C)C[C@H](OC(N)=O)C1 | 40.6% (inactive) | 20.1% (inactive) | 54.1% (inactive) | 13.1% (inactive) | 17.1% (inactive) |  | 16.7% (inactive) | 37.2% (inactive) | 47.6% (inactive) | 6.76% (active) | 28.4% (inactive) | 2.09% (active) | 27.4% (inactive) | 40.4% (inactive) | -6.34% (active) | -11.1% (active) | 0.391% (active) | 28.5% (inactive) | -26.1% (active) | 30.6% (inactive)
CC1=CC(=O)CCC12CCOC2=O (stereo not drawn) | 102% (inactive) | 101% (inactive) | 96.4% (inactive) | 99.5% (inactive) | 102% (inactive) | 102% (inactive) | 96.1% (inactive) | 93.9% (inactive) | 106% (inactive) | 97.1% (inactive) | 89.9% (inactive) |  | 108% (inactive) | 103% (inactive) | 95.8% (inactive) | 97.9% (inactive) | 102% (inactive) |  | 116% (inactive) | 92.9% (inactive)
CCOC(=O)c1cncn1C(C)c1ccccc1 (stereo not drawn) | 118% (inactive) | 105% (inactive) | 101% (inactive) | 97.7% (inactive) | 118% (inactive) | 95.8% (inactive) | 94.3% (inactive) | 97% (inactive) | 120% (inactive) | 96.7% (inactive) | 109% (inactive) | 112% (inactive) | 103% (inactive) | 113% (inactive) | 104% (inactive) | 103% (inactive) | 103% (inactive) |  | 109% (inactive) | 107% (inactive)
CCCCS(=O)(=O)Cl | 108% (inactive) | 100% (inactive) | 111% (inactive) | 122% (inactive) | 106% (inactive) | 97.4% (inactive) | 99.8% (inactive) | 103% (inactive) | 113% (inactive) | 107% (inactive) | 108% (inactive) | 111% (inactive) | 112% (inactive) | 108% (inactive) | 102% (inactive) | 110% (inactive) | 99.1% (inactive) |  | 109% (inactive) | 99% (inactive)
C[C@@]12CCCc3coc(c31)C(=O)c1cc3c(cc12)C(=O)C1=C(NCCS1(=O)=O)C3=O | -36.4% (active) | 7.87% (active) | -6.28% (active) | -9.65% (active) | 0.0882% (active) |  | -55.6% (active) | 6.38% (active) | -91.8% (active) | -38.6% (active) | -98.2% (active) | -23.7% (active) | 6.73% (active) | -1.36% (active) | 2.57% (active) | -94.2% (active) | -80.9% (active) | -10.7% (active) | -78.1% (active) | -63.4% (active)
O=NN1CCCCC1 | 104% (inactive) | 109% (inactive) | 128% (inactive) | 102% (inactive) | 116% (inactive) | 110% (inactive) |  | 103% (inactive) | 107% (inactive) | 121% (inactive) | 120% (inactive) | 95.9% (inactive) | 118% (inactive) | 96.1% (inactive) | 119% (inactive) | 97.8% (inactive) | 103% (inactive) | 102% (inactive) |  | 91.8% (inactive)
COc1ccc(/C=C(/C)[N+](=O)[O-])cc1OC | 62.2% (inactive) and 58.1% (inactive) | 88.7% (inactive) and 79.2% (inactive) | 48% (inactive) and 94.5% (inactive) | 48.3% (inactive) | 34.2% (inactive) and 22.9% (inactive) | -6.58% (active) and -11.5% (active) | -88.2% (active) and -73.2% (active) | -53.1% (active) and -23.3% (active) | 22.3% (inactive) and 13.5% (inactive) | 7.3% (active) and 5.18% (active) | -22.6% (active) and -51.7% (active) | 11.3% (inactive) and 28.8% (inactive) | -91.1% (active) and -95.7% (active) | 3.01% (active) and 44.6% (inactive) | 98.6% (inactive) and 104% (inactive) | -88.6% (active) and -67.5% (active) | -52.6% (active) and -61.6% (active) |  | -69.3% (active) and -76.2% (active) | 15.1% (inactive)
CC[C@H](C)[C@H](NC(=O)CN(C)C)C(=O)N(C)[C@H](C[C@@H](OC(C)=O)c1nc(C(=O)NC23CC(C(=O)OC)(C2)C3)cs1)C(C)C | 33.3% (inactive) | 35.2% (inactive) | 39.2% (inactive) | 20.1% (inactive) | 7.29% (active) | 57.2% (inactive) | 12% (inactive) | 26.4% (inactive) | 9.21% (active) | 9.47% (active) | 50.9% (inactive) | 1.51% (active) | 8.43% (active) | 21.8% (inactive) | 13.8% (inactive) | 46.8% (inactive) | -8.54% (active) |  | -35.8% (active) | -8.6% (active)
CCCC(C)SP(=S)(SC(C)CCC)SC(C)CCC (stereo not drawn) | 95.5% (inactive) | 88.8% (inactive) | 101% (inactive) | 101% (inactive) | 98.9% (inactive) | 94.7% (inactive) | 90.9% (inactive) | 98.9% (inactive) | 108% (inactive) | 112% (inactive) | 87.6% (inactive) | 113% (inactive) | 95.5% (inactive) | 104% (inactive) | 101% (inactive) |  | 94.4% (inactive) |  | 98.6% (inactive) | 103% (inactive)
